Structures are written as SMILES. Where “and” joins values, the source holds several entries; their conditions need not be identical. Equal entries are not always repeated. This is part of a sample that, as a whole, favours compounds with a hit. Of some 83,000 tested, about 20% had one in any assay.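 The endpoint reported here, percent growth, reads 100 for growth as untreated, 0 for no net growth and -100 for all cells dead.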 A number with no mark means an inactive call. Calls of active or inactive are those of the source. Rule for the calls: active = growth percent below 10; inactive = the rest.

The test system of this experiment is MDA-MB-468 breast. The experiment is described as follows: NCI-60 one-dose screen, 48 h (100 = growth as untreated, 0 = no growth, -100 = all killed). The following applies: 10 µM unless noted.
For the molecule `CCC[C@H](N[C@@H](C)C(=O)N1[C@H](C(=O)O)C[C@@H]2CCCC[C@@H]21)C(=O)OCC`, the growth is 101%. `C#Cc1cccc(NC(=O)Nc2ccccc2NC(=O)CCl)c1`: the growth is -45.2% [8.25 µM] (active). As for `Fc1ccc2[nH]cc(-c3nc(-c4c[nH]c5c(Cl)nccc45)cs3)c2c1`, the growth was 9.87% (active). The value for `NS(=O)(=O)c1cc2c(cc1Cl)NC(C(Cl)Cl)NS2(=O)=O` (centres undefined) was 101% and 108%; that for `Cc1cc(C)c(-c2cc(O)c(-c3c(C)cc(C)cc3C)cc2O)c(C)c1` was 4.15% (active). Next, `Cc1ccc2[nH]c3nc4cccnc4c(C)c3c2c1`: -35% (active); `C=CC(=O)N1CCN(c2ccc3cccc(NC(=O)c4cnc(C)cn4)c3n2)CC1`: 1.58% (active). Next, `CNCCCOc1c(Br)cc(CCNC(=O)/C(Cc2cc(Br)c(OC)c(Br)c2)=N/O)cc1Br`: 3.11% (active); `Nc1nc2c(c(=O)[nH]1)C(c1ccc3c(c1)OCO3)C=C(C(=O)O)N2` (centres undefined): 107%.

Regarding `O=C(COc1ccc(/C=C2\C(=O)Nc3cc(Cl)ccc32)cc1)Nc1ccc(Cl)cc1`, the growth is 86.8%. The value for `N#CC1=C(N)Oc2c(sc3c(F)cccc23)C1c1ccc(F)cc1` (centres undefined) was 26.5%.

On to `CC1(C)C(=NO)C(C)(C)C1=NO`, for which the growth is 103%. The value for `CCN1CCN(C(=S)SCC(=O)Nc2nc3ccc(OC)cc3s2)CC1` was 97.7%; that for `O=C(Nc1ccc(Nc2ccncc2)cc1)c1ccc(Nc2ccnc3ccc([N+](=O)[O-])cc23)cc1[N+](=O)[O-]` was 21.7%.

Values taken from PubChem BioAssay (NCI).
